Where “and” joins values, the source holds several entries; their conditions need not be identical. Equal entries are not always repeated. Results filed as inconclusive are left out. A call without a number means that no potency is given here. Calls of active or inactive are those of the source. The call rests on the fitted dose curve; in most records, active means well fitted curve in the direction sought with a large enough effect; inconclusive means small, poorly fitted or top-dose-only effect, or another doubt; inactive means no such curve, though single readings can be large; an effect the other way counts as inactive or inconclusive.
Legend:
[1] = qHTS of pediatric cancer cell lines to identify multiple opportunities for drug repurposing: Primary screen for BT-37 cells (AID 1347094); details: BT-37 viability, CellTiter-Glo luminescence, 48 h; series mostly up to 57.3 µM; further: potency means the concentration at half of the fitted maximal effect
Procedure, shortened: (§1)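 Viability was measured as metabolically active cells after 48 hours of treatment, read by CellTiter-Glo luminescence. Compounds were tested at multiple final concentrations, giving concentration-response curves.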

[2] = qHTS of pediatric cancer cell lines to identify multiple opportunities for drug repurposing: Primary screen for Saos-2 cells (AID 1347097); details: Saos-2 viability, CellTiter-Glo ATP luminescence, 48 h; series mostly up to 46 µM; further: nearly all actives have a fitted effect of over 40% in size; further: potency means the concentration at half of the fitted maximal effect
Procedure, shortened: as §1

[3] = qHTS of pediatric cancer cell lines to identify multiple opportunities for drug repurposing: Primary screen for SK-N-SH cells (AID 1347098); details: SK-N-SH viability, CellTiter-Glo luminescence, 48 h; series mostly up to 57 µM; further: nearly all actives have a fitted effect of over 65% in size; further: potency means the concentration at half of the fitted maximal effect
Procedure, shortened: (§2)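 Cells (500-1,000/well) rested 5 h, then received compounds for 48 h; metabolically active cells were measured by CellTiter-Glo luminescence. Final concentrations spanned up to 46 µM (MIPE, 11-point) or 0.59 nM-46 µM (NPC, 8-point) in primary screens, 11-point in follow-ups.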

[4] = qHTS of pediatric cancer cell lines to identify multiple opportunities for drug repurposing: Primary screen for LAN-5 cells (AID 1347100); details: LAN-5 neuroblastoma viability, CellTiter-Glo luminescence, 48 h; series mostly up to 46 µM; further: potency means the concentration at half of the fitted maximal effect
Procedure, shortened: (§3)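 Cells (500-1,000/well) in growth media were settled 5 h at 37 degrees C, then given compounds for 48 h. Viability was read as CellTiter-Glo luminescence. Primary runs used MIPE at 11 points (0.78 nM-46 µM) and NPC at 8 points (0.59 nM-46 µM); follow-ups used 11 points.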

[5] = qHTS of pediatric cancer cell lines to identify multiple opportunities for drug repurposing: Primary screen for BT-12 cells (AID 1347101); details: BT-12 viability, CellTiter-Glo luminescence, 48 h; series mostly up to 57.3 µM; further: nearly all actives have a fitted effect of over 25% in size; further: potency means the concentration at half of the fitted maximal effect
Procedure, shortened: as §2

[6] = qHTS of pediatric cancer cell lines to identify multiple opportunities for drug repurposing: Primary screen for Rh18 cells (AID 1347102); details: Rh18 rhabdomyosarcoma viability, CellTiter-Glo luminescence, 48 h; series mostly up to 46 µM; further: nearly all actives have a fitted effect of over 65% in size; further: potency means the concentration at half of the fitted maximal effect
Procedure, shortened: as §3

[7] = qHTS of pediatric cancer cell lines to identify multiple opportunities for drug repurposing: Primary screen for OHS-50 cells (AID 1347103); details: OHS-50 osteosarcoma viability, CellTiter-Glo luminescence, 48 h; series mostly up to 57.3 µM; further: nearly all actives have a fitted effect of over 40% in size; further: potency means the concentration at half of the fitted maximal effect
Procedure, shortened: as §2

[8] = qHTS of pediatric cancer cell lines to identify multiple opportunities for drug repurposing: Primary screen for RD cells (AID 1347104); details: RD rhabdomyosarcoma viability, CellTiter-Glo luminescence, 48 h; series mostly up to 46 µM; further: nearly all actives have a fitted effect of over 55% in size; further: potency means the concentration at half of the fitted maximal effect
Procedure, shortened: as §1

[9] = qHTS of pediatric cancer cell lines to identify multiple opportunities for drug repurposing: Primary screen for MG 63 (6-TG R) cells (AID 1347105); details: MG 63 (6-TG R) viability, CellTiter-Glo, 48 h; series mostly up to 46 µM; further: nearly all actives have a fitted effect of over 50% in size; further: potency means the concentration at half of the fitted maximal effect
Procedure, shortened: as §1

[10] = qHTS of pediatric cancer cell lines to identify multiple opportunities for drug repurposing: Primary screen for control Hh wild type fibroblast cells (AID 1347106); details: Hh wild-type fibroblast viability, CellTiter-Glo luminescence, 48 h; series mostly up to 46 µM;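 further: a drop in luminescence marks cytotoxicity and a rise apparent proliferation; nearly all actives have a fitted effect of over 55% in size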
Procedure, shortened: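 Viability after 48 h compound treatment at 37C, 500-1,000 cells/well, read as ATP luminescence with CellTiter-Glo. Primary screens used 11-point (MIPE, 0.78 nM-46 µM) or 8-point (NPC, 0.59 nM-46 µM) final concentrations; follow-up screens used 11-point dilutions.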

[11] = qHTS of pediatric cancer cell lines to identify multiple opportunities for drug repurposing: Primary screen for Rh30 cells (AID 1347107); details: Rh30 rhabdomyosarcoma viability, CellTiter-Glo luminescence, 48 h; series mostly up to 46 µM; further: nearly all actives have a fitted effect of over 75% in size
Procedure, shortened: as §3

[12] = qHTS of pediatric cancer cell lines to identify multiple opportunities for drug repurposing: Primary screen for Rh41 cells (AID 1347108); details: Rh41 rhabdomyosarcoma viability, CellTiter-Glo luminescence, 48 h; series mostly up to 46 µM; further: nearly all actives have a fitted effect of over 70% in size; further: potency means the concentration at half of the fitted maximal effect
Procedure, shortened: as §1

[13] = qHTS of pediatric cancer cell lines to identify multiple opportunities for drug repurposing: Primary screen for NB-EBc1 cells (AID 1347095); details: NB-EBc1 neuroblastoma viability, CellTiter-Glo luminescence, 48 h; series mostly up to 46 µM; further: potency means the concentration at half of the fitted maximal effect
Procedure, shortened: as §1

[14] = qHTS of pediatric cancer cell lines to identify multiple opportunities for drug repurposing: Primary screen for NB1643 cells (AID 1347099); details: NB1643 neuroblastoma viability, CellTiter-Glo luminescence, 48 h; series mostly up to 46 µM; further: nearly all actives have a fitted effect of over 50% in size; further: potency means the concentration at half of the fitted maximal effect
Procedure, shortened: as §1

[15] = qHTS of pediatric cancer cell lines to identify multiple opportunities for drug repurposing: Confirmatory screen for NB1643 cells (AID 1347109); details: NB1643 neuroblastoma cell viability; series mostly up to 45.9 µM; further: nearly all actives have a fitted effect of over 45% in size; further: potency means the concentration at half of the fitted maximal effect
Procedure, shortened: as §3

[16] = qHTS of pediatric cancer cell lines to identify multiple opportunities for drug repurposing: Confirmatory screen for A673 cells (AID 1347110); details: A673 Ewing sarcoma cell viability; series mostly up to 45.9 µM;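 further: cells exposed to compound for 48 h before the viability read; nearly all actives have a fitted effect of over 65% in size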; further: potency means the concentration at half of the fitted maximal effect
Procedure, shortened: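 Concentration-response curves came straight from titrations: 11 points (0.78 nM to 46 µM) for MIPE and several concentrations (0.59 nM to 46 µM) for NPC in primary, 11 points in follow-up. Readout: ATP luminescence at 48 h.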

[17] = qHTS of pediatric cancer cell lines to identify multiple opportunities for drug repurposing: Confirmatory screen for SK-N-MC cells (AID 1347111); details: SK-N-MC cell viability; series mostly up to 45.9 µM;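 further: cells exposed to compound for 48 h before the readout; nearly all actives have a fitted effect of over 70% in size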; further: potency means the concentration at half of the fitted maximal effect
Procedure, shortened: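 Metabolically active cells were quantified by ATP-dependent luminescence (CellTiter-Glo, 15 min at room temperature) following 48 h treatment. Cells had been plated at 500-1,000 per well and settled for 5 h beforehand.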

[18] = qHTS of pediatric cancer cell lines to identify multiple opportunities for drug repurposing: Confirmatory screen for BT-12 cells (AID 1347112); details: BT-12 rhabdoid tumor cells, viability; series mostly up to 45.9 µM; further: nearly all actives have a fitted effect of over 55% in size; further: potency means the concentration at half of the fitted maximal effect
Procedure, shortened: as §3

[19] = qHTS of pediatric cancer cell lines to identify multiple opportunities for drug repurposing: Confirmatory screen for LAN-5 cells (AID 1347113); details: LAN-5 neuroblastoma cell viability; series mostly up to 45.9 µM; further: nearly all actives have a fitted effect of over 65% in size; further: potency means the concentration at half of the fitted maximal effect
Procedure, shortened: as §3

[20] = qHTS of pediatric cancer cell lines to identify multiple opportunities for drug repurposing: Primary screen for U-2 OS cells (AID 1347096); details: U-2 OS viability, CellTiter-Glo luminescence, 48 h; series mostly up to 46 µM; further: nearly all actives have a fitted effect of over 50% in size
Procedure, shortened: as §3

Compound	Potency [1]	Potency [2]	Potency [3]	Potency [4]	Potency [5]	Potency [6]	Potency [7]	Potency [8]	Potency [9]	Potency [10]	outcome [11]	Potency [12]	Potency [13]	Potency [14]	Potency [15]	Potency [16]	Potency [17]	Potency [18]	Potency [19]	Potency [20]
CCOC(=O)C(C)(C)Oc1ccc(Cl)cc1	inactive	inactive	inactive	inactive	inactive	inactive	inactive	inactive	inactive	inactive	inactive	inactive								
O=C(Nc1ccc([N+](=O)[O-])cc1Cl)c1cc(Cl)ccc1O	1.69 µM (active) and 1.37 µM (active)	2.31 µM (active) and 1.18 µM (active)		1.3 µM (active) and 935 nM (active)	1.69 µM (active) and 1.93 µM (active)	3.72 µM (active)	1.51 µM (active) and 863 nM (active)	3.26 µM (active) and 1.48 µM (active)	3.66 µM (active) and 1.18 µM (active)	inactive	inactive	2.35 µM (active)	4.11 µM (active) and 743 nM (active)	820 nM (active) and 590 nM (active)	1.62 µM (active)	5.12 µM (active)	4.07 µM (active)	3.23 µM (active)	3.23 µM (active)	
CC(CCc1ccc(O)cc1)NCCc1ccc(O)c(O)c1 (stereo not drawn)	inactive	18.7 µM (active) and 21.1 µM (active)				20.9 µM (active)	inactive		inactive	inactive	inactive	inactive			inactive		9.27 µM (active)		inactive	
O=c1c(-c2ccc(O)cc2)coc2cc(O)cc(O)c12		inactive			inactive	inactive		inactive	inactive	inactive	inactive	inactive	23.7 µM (active)	inactive						inactive
CC(C)Cc1ccc(C(C)C(=O)O)cc1 (stereo not drawn)		inactive	inactive	inactive	inactive	inactive	inactive	inactive	inactive	inactive	inactive	inactive	inactive	inactive	inactive	6.57 µM (active)	3.69 µM (active)	inactive		
O=c1c(O)c(-c2ccc(O)c(O)c2)oc2cc(O)cc(O)c12			24.1 µM (active)					inactive	inactive	inactive	inactive	inactive	23.5 µM (active)							
Clc1ccc(C(c2ccccc2Cl)C(Cl)Cl)cc1 (stereo not drawn)		16.8 µM (active) and 18.7 µM (active)	inactive			inactive				inactive	inactive		21.1 µM (active) and 18.7 µM (active)	inactive	inactive			inactive	inactive	
NC12CC3CC(CC(C3)C1)C2	inactive	inactive		inactive		inactive	inactive	inactive	inactive	inactive	inactive	inactive	inactive	inactive	inactive	inactive	inactive	inactive	inactive	
CC(C)NCC(O)c1ccc(O)c(O)c1 (stereo not drawn)			inactive		inactive		inactive			inactive	inactive				inactive		2.33 µM (active)	4.14 µM (active)		inactive
C[C@@H]1CC(=O)NN=C1c1ccc(NN=C(C#N)C#N)cc1	inactive	18.7 µM (active)			21.9 µM (active) and 27.6 µM (active) and 24.3 µM (active)	inactive	21.7 µM (active)	29.6 µM (active)	10.6 µM (active)	inactive	inactive			26.4 µM (active)						inactive
O=c1[nH]cc(F)c(=O)[nH]1		inactive		7.43 µM (active)		inactive	inactive	inactive	inactive	inactive	inactive	inactive	9.44 µM (active) and 2.64 µM (active)	5.26 µM (active)						
CN1CCC(=C2c3ccccc3C=Cc3ccccc32)CC1			24.1 µM (active)				13.8 µM (active) and 19.3 µM (active)		inactive	inactive	inactive	inactive	inactive							inactive
Nc1nc2c(ncn2COC(CO)CO)c(=O)[nH]1			inactive	inactive		inactive		inactive		inactive	inactive		inactive	inactive						
CC1(CN2CCC(n3c(=O)[nH]c4ccccc43)CC2)OCc2ccccc2-n2cccc21 (stereo not drawn)	inactive	inactive	24.4 µM (active)	inactive	inactive	inactive			inactive	inactive	inactive			inactive						
CN1C(C(=O)Nc2ccccn2)=C(O)c2ccccc2S1(=O)=O		inactive	inactive			inactive	inactive	inactive	inactive	inactive	inactive	inactive								
COc1cc2c(c(OC)c1OC)-c1ccc(OC)c(=O)cc1[C@@H](NC(C)=O)CC2	6.2 nM (active) and 172 nM (active)	5.3 nM (active) and 1.32 µM (active)				inactive	4.9 nM (active) and 1 nM (active)		inactive	inactive	inactive	20.9 µM (active)	42.2 nM (active) and 1 nM (active)	0.0084 µM (active)	0.0447 µM (active)	0.0316 µM (active)	0.0398 µM (active)	0.0631 µM (active)	0.0891 µM (active)	
Cn1cnc2c1c(=O)[nH]c(=O)n2C			inactive							inactive	inactive			inactive						
COc1ccccc1OCCNCC(O)COc1cccc2[nH]c3ccccc3c12 (stereo not drawn)		inactive	inactive	inactive		inactive		inactive	inactive	inactive	inactive		inactive	inactive						
CC(COc1ccccc1)N(CCCl)Cc1ccccc1 (stereo not drawn)			inactive	inactive	9.68 µM (active)	inactive	24.3 µM (active)	inactive	inactive	inactive	inactive	inactive		inactive	16.5 µM (active)		10.4 µM (active)		20.8 µM (active)	inactive
O=C(CCCN1CCC(O)(c2ccc(Cl)cc2)CC1)c1ccc(F)cc1	inactive	inactive				inactive	inactive		inactive	inactive	inactive	inactive	inactive	inactive						
